STAT3 inh – reduces IL-6 driven STAT3 reporter signal. U3A cells, IL-6 STAT3-luciferase reporter, luminescence; host cell line lacks STAT1. inhibition, % at 5.5 µM. 190,000 tested, 0.89% active. AID 862;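 active means inhibition above the mean inhibition across all screened compounds plus 3 SD, cut at about 44% in these data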
HSP90 inh – inhibitors of HSP90 luciferase refolding in rabbit reticulocyte lysate; inhibition, % at 5.6 µM; 290,000 tested, 0.91% active; luciferase refolding luminescence, 3 h;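 active means inhibition above the screen-wide mean plus 3 SD, computed separately per campaign, cut at about 16% in these data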;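 further: inhibitors lower the luminescence because luciferase stays unfolded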
PPC-1+TRAIL kill – kills PPC-1 cancer cells in the presence of TRAIL; PPC-1 cells + TRAIL, ATPLite viability luminescence; cell killing (% activity), % at 4 µM or 5 µM; 220,000 tested, 0.41% active;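 active means cell killing above 50% in the first pass at 4 µM, then a duplicate retest at 5 µM averaging 50% or more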
STAT1 blocker – inhibitors of IFN-gamma induced STAT1 signaling | 200,000 tested, 0.35% active | inhibition, % at 5.5 µM | NIH 3T3 STAT1-luciferase reporter, luminescence;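 active means inhibition above a set limit, the mean inhibition across all tested compounds plus 3 SD, cut at about 34% in these data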
C8 TRAIL sens – sensitizes caspase-8 expressing cells to TRAIL; NB7+C8 cells + TRAIL, ATPlite viability luminescence; inhibition (viability loss, TRAIL sensitization), % at 10 µM; 360,000 tested, 1% active;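 active means compounds causing at least 50% loss of cell viability in the single-dose screen, relative to plate controls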
HSF1 inh – HSF1 inhibition | NIH3T3-HGL HSE-luciferase, MG132-induced, luminescence 8 h; active compounds read low | activity change, negative = inhibition, % at 7.5 µM (by protocol) | 300,000 tested, 0.77% active | AID 2098;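 active means more than half of replicate wells show activity change below -50%, luminescence cut by over half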;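 further: luciferase reports HSF-1 transcriptional activity via heat shock element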
Numbers stand for hits; i = inactive; nt = no result shown. Rows were chosen to be rich in hits. Some 2.4% of all compounds tested hit in one or more screens of this group.

SMILES	STAT3 inh	HSP90 inh	PPC-1+TRAIL kill	STAT1 blocker	C8 TRAIL sens	HSF1 inh
Cc1c(C(=O)O/N=C(\N)c2ccccn2)cccc1[N+](=O)[O-]	nt	i	i	nt	74.9	i
O=C(CSc1nnc2ccc(-c3ccc(Br)cc3)nn12)NCC1CCCO1 (centres undefined)	nt	nt	nt	nt	i	i
Cc1c(C)n(Cc2ccccc2)c2ncnc(N)c12	i	i	i	i	i	i
CC(=O)c1sc2nc(-c3ccc(C)cc3)c3c(c2c1N)CCCC3	i	i	i	i	i	i
Cc1cc(C)nc(NC(=O)c2cc3ccccc3o2)n1	i	i	i	i	i	i
COc1ccc(C2C(C(=O)N3CCN(c4ccccc4)CC3)c3ccccc3C(=O)N2C)cc1 (centres undefined)	i	i	i	i	59	i
CC(c1ccccc1)N1CCN(C(=O)CCl)CC1 (centres undefined)	i	i	i	i	i	-94.0
COc1cccc(C(C)NC(=O)C2CCCO2)c1 (centres undefined)	nt	i	nt	nt	i	i
Cc1[nH]c2ccccc2c1/C=C/c1nc2ccccc2c(=O)[nH]1	nt	i	i	nt	i	i
Cc1c(C(=O)NCc2ccccc2C(F)(F)F)sc(=O)n1Cc1ccc2c(c1)OCO2	nt	nt	nt	nt	i	nt
COc1cc(OC)c(N(C)S(=O)(=O)c2cccc(C(=O)Nc3nccs3)c2)cc1Cl	nt	nt	nt	nt	i	nt
Cc1ccc(NC(=O)CCN2CCCCC2)cc1	nt	i	nt	nt	i	-63
N#Cc1c(Cl)nsc1NC(=O)c1ccccc1	56	i	i	55	i	i
Cc1cc(NC(=O)c2ccc(S(=O)(=O)N3CCCC3)cc2)nc2c1c(=O)oc1ccccc12	i	i	i	i	55	i
CS(=O)(=O)c1ccc(C(=O)OCC(=O)N2CCN(CCC3CCCCC3)CC2)cc1[N+](=O)[O-]	nt	nt	nt	nt	88.7	nt
CCOc1ccc(CCNC(=O)COc2cc(=O)n(C)c3ccccc23)cc1OCC	i	i	i	i	i	i
CNC(=O)NC(=S)NC(=O)c1ccccc1Cl	i	i	i	i	i	-76
CCOc1cccc2sc(N(CCCN(C)C)C(=O)c3ccc(S(=O)(=O)N(C)c4ccccc4)cc3)nc12	i	i	i	i	i	i
Cn1ncc([N+](=O)[O-])c1C(=O)Nc1ccccc1Cl	nt	i	nt	nt	i	-73
Cc1csc(N=Nc2ccc(N(C)C)cc2)[n+]1[O-]	nt	nt	nt	nt	80.9	nt
CCOC(=O)c1cnc2c(-c3ccccc3)cnn2c1C	i	i	i	i	58.5	i
COc1ccc(C(C(=O)NC2CCCC2)n2c(CSCCOc3ccccc3)nc3ccccc32)cc1 (centres undefined)	nt	nt	nt	nt	i	nt
O=C(Nc1cccc2ccccc12)c1ccc2sc([C@H]3C[C@H](O)[C@@H](CO)O3)nc2c1	nt	nt	nt	nt	i	nt
O=C1CCC2S/C(=C/Nc3ccc(C(F)(F)F)cc3)C(=O)N12 (centres undefined)	78	i	i	66	i	-65
Nn1c(-c2cccc(Br)c2)n[nH]c1=S	i	i	i	i	i	-54.4
SMILES	STAT3 inh	HSP90 inh	PPC-1+TRAIL kill	STAT1 blocker	C8 TRAIL sens	HSF1 inh
O=C(CN1C(=O)COc2ccc(Cl)cc21)Nc1nccs1	nt	nt	nt	nt	i	nt
COC(=O)c1c(NC(=O)COc2ccc(Cl)cc2)sc2c1CC(C)(C)NC2(C)C	nt	i	nt	nt	73	i
C/C(Cn1nnc([N+](=O)[O-])n1)=N\NC(=O)c1ccc(O)cc1	nt	i	i	nt	57	i
O=S(=O)(c1ccc(Cl)cc1)N1CCC(O)(CN2CCN(Cc3ccccc3)CC2)CC1	i	i	i	i	i	i
COc1ccc(/C=C2/SC(=S)N(n3c(C)ccc3C)C2=O)cc1	i	i	i	i	62	i
COc1ccc(C(=O)c2c[nH]cc2-c2ccccc2)cc1	i	i	i	i	i	-57
Oc1ccccc1C1=NC(c2ccccc2)NC(c2ccccc2)C1 (centres undefined)	nt	nt	nt	nt	i	nt
Cc1ccc(CN2C(=O)CSCC2(C)C(=O)NC(C)C)cc1 (centres undefined)	nt	nt	nt	nt	i	nt
COc1ccc(/C=C(\C#N)C(=O)OCC(=O)Nc2ccc(-c3nc4ccc(C)cc4s3)cc2)cc1	i	i	i	i	54	i
C/C(Cn1nnc([N+](=O)[O-])n1)=N\NC(=O)c1ccccc1O	nt	i	i	nt	59	i
O=C(Oc1ccc2ccc(O)cc2c1)C1CCCCC1	i	i	i	i	i	i
COc1ccc2oc(C(=O)OCC(=O)N(C)CC(=O)Nc3ccc(C)cc3)c(C)c2c1	nt	nt	nt	nt	i	-51
O=C(Nc1nc2ccccc2[nH]1)c1cc(F)cc(F)c1	nt	i	nt	nt	i	i
CCN1CCN(c2ncnc3c2cnn3-c2ccccc2)CC1	i	i	i	i	i	i
Cc1ccc(NC(=O)c2ccc(C)cc2)cc1	nt	nt	nt	nt	73	i
CCOc1ccc(S(=O)(=O)N(C)c2ccc(OCC(=O)Nc3nccs3)cc2)cc1	i	i	i	i	i	i
O=C(O)c1cc(N/N=C/c2cccc3ccccc23)ccc1Cl	nt	i	nt	nt	i	i
CCC(=O)c1ccc(OCC(=O)OCC(=O)N2CCCc3ccccc32)cc1	nt	nt	nt	nt	88.0	i
CC(C)(C)S(=O)N1Cc2cc(C(=O)N3CCc4ccccc4C3)nc(-c3cccc(-c4ccncc4)c3)c2[C@H]1CCO (some centres undefined)	nt	nt	nt	nt	i	nt
CCOC(=O)C1(C)CCN1C(=O)c1ccc(C)cc1 (centres undefined)	nt	nt	nt	nt	i	nt
CC(=N\Nc1ccccc1)/C(=N/O)C(=O)Nc1ccccc1	i	i	i	i	i	i
CC1(C)CC(=O)C=C(c2n[nH]nc2C2=CCCCC2)C1	nt	nt	nt	nt	i	nt
O=C(NCCO)c1ccc(-c2ccc3nncn3c2)cc1	nt	nt	nt	nt	i	nt
CCOc1cc(/C=N/NC(=O)c2ccc3c(c2)OCCO3)cc(Br)c1O	nt	i	nt	nt	i	-73.0
S=c1[nH]nc(-c2ccncc2)n1Cc1ccco1	i	i	i	i	i	-69.2
SMILES	STAT3 inh	HSP90 inh	PPC-1+TRAIL kill	STAT1 blocker	C8 TRAIL sens	HSF1 inh
OC(c1ccccc1)c1nc(/C=C/c2ccccc2)cs1 (centres undefined)	nt	nt	nt	nt	i	nt
COc1ccc(S(=O)(=O)NCC2CCCN(C(=O)CC3CCCC3)C2)cc1 (centres undefined)	i	i	i	i	i	i
Cc1ccnc(NC(=O)c2ccc(OCC3CCCO3)cc2)c1 (centres undefined)	nt	nt	nt	nt	91	i
Cc1ccc(S(=O)(=O)NCCC(=O)N2CCN(S(=O)(=O)c3ccccc3)CC2)cc1C	nt	nt	nt	nt	i	-55.5
CCOC(=O)[C@]12Cc3c(cc(OC)c(OC)c3OC)[C@H]1N(C1CCCCC1)C(=O)c1cc(OC)ccc12	nt	nt	nt	nt	67	nt
CSc1nc(Cc2ccccc2)cc(=O)[nH]1	i	i	i	i	i	-64.8
O=C(NCc1ccccn1)C1CCCN(S(=O)(=O)c2cc(Cl)ccc2Cl)C1 (centres undefined)	nt	nt	nt	nt	55.8	nt
c1ccc(-c2cn3nc(-c4ccccc4)sc3n2)cc1	nt	nt	nt	nt	85	-56

From PubChem BioAssay
